Measured values: the supplement of paper PMC10849652
About 8,800 targets were measured; listed, in parts, are those with a hit and a random draw of the rest. About 0.5% of all pairs of compound and target were hits. Values without a mark were called inactive.

Assays:
Experiment in all cases: log2 fold change, soluble protein after heating vs DMSO (PISA); higher = thermal stabilisation; K562 lysate, 10 uM; active = over 0.2 and 3.5 SD of the protein, either way, in both replicates (recomputed)
[1] = compound: C#Cc1cccc(Nc2ncnc3cc(OCCOC)c(OCCOC)cc23)c1 [erlotinib]
Method in brief: (§1)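 To prepare the extract, K562 pellets were dounce-homogenised in PBS pH 7.4 with 1 mM MgCl2, giving crude material at 1 mg/mL protein. This was treated with 10 μM compound for 30 min, then heated in aliquots for 3 min over 48°C-58°C before pooling and addition of NP-40 to 0.5% at 4°C. Centrifugation at 21,000xg for 90 min left soluble protein in the supernatant, which TMTpro 16plex LC-MS/MS quantified with equalised channel sums. Results are log-two fold changes in thermal stability compared with solvent controls, from duplicates.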

[2] = compound: C/C(=N\NC(=O)C1=CC(=CC=C1)S(=O)(=O)N2CCOCC2)/C3=C(C=CC(=C3)Cl)O
Method in brief: as §1

[3] = compound: C1=CC(=CC=C1C2=NC3=C(N2)C=C(C=C3)C(=O)N)OC4=CC=C(C=C4)Cl
Method in brief: as §1

[4] = compound: C1=CC2=C(C=CC(=C2)/C=C\3/C(=O)NC(=NCC4=CC=CS4)S3)N=C1
Method in brief: as §1

[5] = compound: C1=CC2=NC=CN=C2C=C1/C=C/3\C(=O)NC(=O)S3
Method in brief: as §1

[6] = compound: C1=CC=C(C=C1)C2=NC(=C(N2)C3=CC=NC=C3)C4=CC(=C(C=C4)Cl)O
Method in brief: as §1

[7] = compound: C1=CC=C2C(=C1)C3=NNC4=CC=CC(=C43)C2=O
Method in brief: as §1

[8] = compound: C1CCN(C1)C(=O)NC2=CC=CC(=C2)NC3=NC=C(C(=N3)NCCC4=CN=CN4)Br
Method in brief: as §1

[9] = compound: C1CN(CCC1(CC2=CC=C(C=C2)Cl)N)C3=NC=NC4=C3C=CN4
Method in brief: as §1

[10] = compound: C1COCCN1CCN2C3=CC=CC=C3N=C2NC(=O)C4=CC(=CC=C4)[N+](=O)[O-] [IRAK-1-4 Inhibitor I]
Method in brief: as §1

[11] = compound: C=CC(=O)N1CCC[C@@H](n2nc(-c3ccc(Oc4ccccc4)cc3)c3c(N)ncnc32)C1 [ibrutinib]
Method in brief: as §1

[12] = compound: CC(=O)c1cnc2ccc(-c3cc(Cl)c(O)c(Cl)c3)nc2c1N[C@H]1CC[C@H](CN(C)C)CC1
Method in brief: as §1

[13] = compound: CC(C)(C)Cn1c(N)nc2ccc(-c3[nH]c(C(C)(C)C)nc3-c3ccc(F)cc3)nc21 [ralimetinib]
Method in brief: as §1

[14] = compound: CC(C)(O)CC(=O)NCCn1ccc2ncnc(Nc3ccc(Oc4cccc(C(F)(F)F)c4)c(Cl)c3)c21
Method in brief: as §1

[15] = compound: CC(C)C1=C2N=C(C=C(N2N=C1)NCC3=CC=CC=C3)NCCCCCCN
Method in brief: as §1

[16] = compound: CC1=C(C(CC(=O)N1)C2=CC=C(C=C2)C(F)(F)F)C(=O)NC3=C(C=C4C(=C3)C=NN4)F
Method in brief: as §1

[17] = compound: CC1=C(C2=C(C=C1)C(=O)C3=CC=CC=C3N2CCCN)C
Method in brief: as §1

[18] = compound: CC1=C(C=C(C=C1)NC(=O)C2=CC(=CC=C2)C(C)(C)C#N)NC3=CC4=C(C=C3)N=CN(C4=O)C
Method in brief: as §1

[19] = compound: CC1=C(C=C(C=C1)NC(=O)C2=CC(=CC=C2)N(C)C)NC(=O)C3=CC=C(C=C3)O
Method in brief: as §1

[20] = compound: CC1=CC=C(C=C1)SC2=C3C=C(SC3=CN=C2)C(=O)N
Method in brief: as §1

Sequence of UniProt P05091 (P05091 whole entry, looked up): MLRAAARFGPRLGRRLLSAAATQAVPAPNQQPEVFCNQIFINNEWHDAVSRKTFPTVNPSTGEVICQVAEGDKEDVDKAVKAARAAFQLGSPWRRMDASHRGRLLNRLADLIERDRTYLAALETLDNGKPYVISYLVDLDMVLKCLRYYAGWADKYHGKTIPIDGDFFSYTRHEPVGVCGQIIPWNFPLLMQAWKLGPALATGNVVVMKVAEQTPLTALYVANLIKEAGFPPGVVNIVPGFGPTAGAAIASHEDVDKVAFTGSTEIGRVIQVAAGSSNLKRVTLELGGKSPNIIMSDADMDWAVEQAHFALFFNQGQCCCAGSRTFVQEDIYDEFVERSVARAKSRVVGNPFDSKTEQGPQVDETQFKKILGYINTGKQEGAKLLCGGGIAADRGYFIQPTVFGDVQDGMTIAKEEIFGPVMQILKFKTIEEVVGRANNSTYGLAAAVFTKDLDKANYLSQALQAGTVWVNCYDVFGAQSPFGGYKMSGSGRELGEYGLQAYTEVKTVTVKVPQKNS
Sequence of UniProt Q99943 (Q99943 whole entry, looked up): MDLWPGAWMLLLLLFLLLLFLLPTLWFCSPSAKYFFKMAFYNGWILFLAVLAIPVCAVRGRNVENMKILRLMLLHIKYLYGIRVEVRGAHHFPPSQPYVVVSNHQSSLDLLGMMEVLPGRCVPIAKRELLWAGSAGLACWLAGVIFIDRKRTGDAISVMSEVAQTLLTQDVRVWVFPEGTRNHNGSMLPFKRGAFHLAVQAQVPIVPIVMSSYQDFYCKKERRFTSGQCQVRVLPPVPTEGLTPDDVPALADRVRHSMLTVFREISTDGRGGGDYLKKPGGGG
Sequence of UniProt Q96BM9 (Q96BM9 whole entry, looked up): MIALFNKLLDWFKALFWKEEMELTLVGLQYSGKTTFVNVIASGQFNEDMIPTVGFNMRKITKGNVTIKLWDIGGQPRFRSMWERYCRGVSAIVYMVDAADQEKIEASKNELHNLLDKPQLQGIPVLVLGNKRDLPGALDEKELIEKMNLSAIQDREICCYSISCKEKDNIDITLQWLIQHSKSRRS
Sequence of UniProt P07311 (P07311 whole entry, looked up): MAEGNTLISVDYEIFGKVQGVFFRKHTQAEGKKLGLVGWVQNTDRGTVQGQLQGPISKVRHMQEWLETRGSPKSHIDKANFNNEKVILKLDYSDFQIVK
Sequence of UniProt Q6P1M9 (Q6P1M9 whole entry, looked up): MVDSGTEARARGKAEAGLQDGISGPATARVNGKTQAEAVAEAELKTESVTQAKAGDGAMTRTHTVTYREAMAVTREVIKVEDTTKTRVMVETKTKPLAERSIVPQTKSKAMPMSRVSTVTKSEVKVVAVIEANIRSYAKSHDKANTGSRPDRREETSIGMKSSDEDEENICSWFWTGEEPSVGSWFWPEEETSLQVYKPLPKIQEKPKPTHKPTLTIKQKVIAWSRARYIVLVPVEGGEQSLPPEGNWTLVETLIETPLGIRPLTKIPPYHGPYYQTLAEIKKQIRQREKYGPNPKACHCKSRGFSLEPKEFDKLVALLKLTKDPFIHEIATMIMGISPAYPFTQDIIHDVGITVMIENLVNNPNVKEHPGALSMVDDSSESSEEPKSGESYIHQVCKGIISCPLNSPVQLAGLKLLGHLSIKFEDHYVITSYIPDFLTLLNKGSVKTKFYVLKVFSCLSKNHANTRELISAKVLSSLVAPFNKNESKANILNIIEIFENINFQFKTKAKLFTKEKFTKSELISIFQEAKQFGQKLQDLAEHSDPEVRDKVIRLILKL
Sequence of UniProt O00170 (O00170 whole entry, looked up): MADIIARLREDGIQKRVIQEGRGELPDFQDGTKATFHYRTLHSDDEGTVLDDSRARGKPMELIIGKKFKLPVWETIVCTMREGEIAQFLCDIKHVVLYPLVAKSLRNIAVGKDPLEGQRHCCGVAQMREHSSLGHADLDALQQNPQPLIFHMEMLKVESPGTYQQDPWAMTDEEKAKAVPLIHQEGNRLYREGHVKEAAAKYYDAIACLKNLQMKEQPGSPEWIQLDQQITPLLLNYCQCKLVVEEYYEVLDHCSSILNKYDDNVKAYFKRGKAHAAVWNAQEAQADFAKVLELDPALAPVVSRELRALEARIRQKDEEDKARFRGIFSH
Sequence of UniProt P55263 (P55263 whole entry, looked up): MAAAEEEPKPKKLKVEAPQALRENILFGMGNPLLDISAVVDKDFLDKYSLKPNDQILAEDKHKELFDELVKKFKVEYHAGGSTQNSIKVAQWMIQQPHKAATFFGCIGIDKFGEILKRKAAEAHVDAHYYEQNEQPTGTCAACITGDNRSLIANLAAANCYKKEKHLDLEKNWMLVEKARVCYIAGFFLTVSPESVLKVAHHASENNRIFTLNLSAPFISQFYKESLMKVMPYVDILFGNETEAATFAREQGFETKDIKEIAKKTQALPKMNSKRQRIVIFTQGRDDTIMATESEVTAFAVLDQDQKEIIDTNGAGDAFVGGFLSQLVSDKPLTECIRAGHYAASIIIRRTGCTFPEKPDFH
Sequence of UniProt Q96P48 (Q96P48 whole entry, looked up): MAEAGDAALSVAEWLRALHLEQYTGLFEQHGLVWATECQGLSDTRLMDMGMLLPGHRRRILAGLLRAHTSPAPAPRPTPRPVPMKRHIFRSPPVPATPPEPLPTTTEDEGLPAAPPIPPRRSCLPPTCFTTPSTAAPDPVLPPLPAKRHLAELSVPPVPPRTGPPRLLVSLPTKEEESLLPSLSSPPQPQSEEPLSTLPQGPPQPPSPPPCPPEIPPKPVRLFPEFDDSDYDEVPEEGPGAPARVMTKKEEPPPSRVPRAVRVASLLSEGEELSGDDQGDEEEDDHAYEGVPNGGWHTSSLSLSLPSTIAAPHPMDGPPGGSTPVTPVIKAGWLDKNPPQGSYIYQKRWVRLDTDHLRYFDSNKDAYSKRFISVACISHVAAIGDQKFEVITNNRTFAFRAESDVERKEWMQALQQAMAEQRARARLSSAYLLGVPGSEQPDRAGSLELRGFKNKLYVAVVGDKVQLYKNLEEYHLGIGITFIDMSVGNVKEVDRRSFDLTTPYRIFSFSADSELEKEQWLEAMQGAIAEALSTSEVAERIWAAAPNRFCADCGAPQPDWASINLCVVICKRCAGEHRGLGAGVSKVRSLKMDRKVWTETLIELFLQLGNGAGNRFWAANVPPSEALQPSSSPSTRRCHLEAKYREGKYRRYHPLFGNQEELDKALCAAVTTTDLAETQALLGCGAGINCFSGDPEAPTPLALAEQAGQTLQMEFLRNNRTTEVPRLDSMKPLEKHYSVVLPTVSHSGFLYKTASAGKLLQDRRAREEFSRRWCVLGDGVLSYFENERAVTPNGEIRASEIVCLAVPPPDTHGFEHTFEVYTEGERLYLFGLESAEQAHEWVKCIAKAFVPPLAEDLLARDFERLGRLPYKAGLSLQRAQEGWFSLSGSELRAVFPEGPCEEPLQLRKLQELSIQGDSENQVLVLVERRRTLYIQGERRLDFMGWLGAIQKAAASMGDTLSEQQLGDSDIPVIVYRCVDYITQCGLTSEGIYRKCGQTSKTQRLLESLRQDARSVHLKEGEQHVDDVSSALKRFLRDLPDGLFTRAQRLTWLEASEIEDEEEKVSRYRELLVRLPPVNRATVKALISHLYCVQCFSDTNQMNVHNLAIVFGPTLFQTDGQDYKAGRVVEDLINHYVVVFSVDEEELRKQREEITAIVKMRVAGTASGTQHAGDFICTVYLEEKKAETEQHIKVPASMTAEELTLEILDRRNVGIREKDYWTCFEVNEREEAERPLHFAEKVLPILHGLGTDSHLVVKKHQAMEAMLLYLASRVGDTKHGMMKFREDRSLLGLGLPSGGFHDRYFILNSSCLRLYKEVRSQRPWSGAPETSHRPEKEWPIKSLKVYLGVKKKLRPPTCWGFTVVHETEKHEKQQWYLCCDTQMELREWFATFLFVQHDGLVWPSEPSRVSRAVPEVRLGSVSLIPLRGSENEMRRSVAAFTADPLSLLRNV
Sequence of UniProt P27144 (P27144 whole entry, looked up): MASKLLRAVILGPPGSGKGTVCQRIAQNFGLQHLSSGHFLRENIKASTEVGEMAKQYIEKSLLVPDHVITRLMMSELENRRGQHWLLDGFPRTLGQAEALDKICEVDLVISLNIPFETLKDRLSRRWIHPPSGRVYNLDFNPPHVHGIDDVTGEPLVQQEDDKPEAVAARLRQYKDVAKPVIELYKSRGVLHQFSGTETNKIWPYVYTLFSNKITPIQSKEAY
Sequence of UniProt Q3SY69 (Q3SY69 whole entry, looked up): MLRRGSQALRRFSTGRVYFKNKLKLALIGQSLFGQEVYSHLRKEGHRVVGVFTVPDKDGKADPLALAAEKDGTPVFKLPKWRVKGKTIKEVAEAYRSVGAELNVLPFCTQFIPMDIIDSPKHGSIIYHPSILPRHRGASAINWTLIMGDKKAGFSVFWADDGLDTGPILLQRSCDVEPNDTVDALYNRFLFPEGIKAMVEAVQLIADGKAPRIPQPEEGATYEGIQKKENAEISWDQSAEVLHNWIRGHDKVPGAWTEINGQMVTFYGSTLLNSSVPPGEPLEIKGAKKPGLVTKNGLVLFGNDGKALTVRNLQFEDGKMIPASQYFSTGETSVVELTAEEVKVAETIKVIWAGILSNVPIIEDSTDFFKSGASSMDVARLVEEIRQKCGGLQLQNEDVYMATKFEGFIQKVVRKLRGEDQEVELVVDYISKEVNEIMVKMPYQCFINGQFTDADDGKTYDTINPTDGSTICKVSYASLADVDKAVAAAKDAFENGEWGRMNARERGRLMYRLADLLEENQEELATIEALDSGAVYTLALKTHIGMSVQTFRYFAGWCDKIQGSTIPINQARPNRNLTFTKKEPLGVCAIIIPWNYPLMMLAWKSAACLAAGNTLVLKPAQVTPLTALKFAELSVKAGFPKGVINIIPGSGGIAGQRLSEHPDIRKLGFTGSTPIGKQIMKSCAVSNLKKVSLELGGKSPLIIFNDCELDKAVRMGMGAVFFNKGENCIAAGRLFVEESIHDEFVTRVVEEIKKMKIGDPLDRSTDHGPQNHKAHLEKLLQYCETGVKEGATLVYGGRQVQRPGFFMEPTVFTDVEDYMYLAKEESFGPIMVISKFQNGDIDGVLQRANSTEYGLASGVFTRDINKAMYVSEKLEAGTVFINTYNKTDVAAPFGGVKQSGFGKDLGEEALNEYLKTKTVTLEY

Target | log2 fold change [1] | log2 fold change [2] | log2 fold change [3] | log2 fold change [4] | log2 fold change [5] | log2 fold change [6] | log2 fold change [7] | log2 fold change [8] | log2 fold change [9] | log2 fold change [10] | log2 fold change [11] | log2 fold change [12] | log2 fold change [13] | log2 fold change [14] | log2 fold change [15] | log2 fold change [16] | log2 fold change [17] | log2 fold change [18] | log2 fold change [19] | log2 fold change [20]
ARHGAP6 (UniProt O43182) | 0.013 | -0.145 | -0.04 | 0.061 | 0.07 | 0.041 | -0.005 | -0.016 | 0.037 | 0.015 | 0.081 | -0.008 | -0.018 | -0.038 | -0.017 | 0.101 | -0.007 | 0.002 | 0.01 | -0.018
ARL8A (UniProt Q96BM9) | -0.223 | -0.039 | 0.176 | 0.157 | 0.036 | 0 | -0.041 | 0.026 | 0.028 | 0.091 | -0.141 | 0.119 | -0.101 | -0.102 | 0.11 | 0.135 | -0.049 | -0.143 | -0.022 | 0
ANXA5 (UniProt P08758) | -0.011 | -0.001 | -0.024 | 0.014 | -0.016 | -0.023 | 0.009 | -0.003 | -0.049 | -0.03 | -0.009 | -0.005 | 0.014 | 0.038 | -0.026 | 0.007 | 0.032 | -0.024 | 0 | 0.005
ARAP1 (UniProt Q96P48) | 0.003 | -0.164 | -0.041 | 0.024 | 0.022 | 0.022 | 0.013 | -0.01 | -0.007 | 0.008 | -0.01 | 0.002 | 0.016 | 0.028 | 0.003 | 0.02 | -0.01 | 0.005 | 0.057 | 0.006
AKAP11 (UniProt Q9UKA4) | 0.114 | 0.232 | 0.037 | 0.095 | 0.016 | 0.059 | -0.361 (active) | -0.064 | 0.017 | -0.071 | 0.032 | -0.111 | 0.058 | -0.068 | 0.054 | 0.065 | -0.015 | -0.002 | 0.003 | 0.085
AGL (UniProt P35573) | 0.007 | 0.002 | 0.003 | -0.021 | -0.01 | 0.008 | -0.035 | -0.017 | -0.006 | 0.001 | -0.007 | 0.01 | 0.048 | 0.018 | -0.006 | -0.004 | 0.021 | -0.017 | 0 | 0.027
AIP (UniProt O00170) | -0.006 | -0.032 | -0.015 | -0.004 | -0.012 | 0.018 | 0.026 | -0.002 | 0.016 | -0.012 | 0.019 | -0.004 | -0.022 | -0.003 | -0.012 | -0.011 | -0.017 | 0.011 | 0 | -0.023
ALDH1L2 (UniProt Q3SY69) | 0.005 | 0.025 | 0.011 | 0.037 | -0.02 | -0.004 | -0.064 | -0.018 | 0.024 | -0.011 | 0.033 | 0.034 | 0.024 | -0.038 | 0.006 | 0.029 | -0.022 | -0.028 | -0.006 | 0.016
ADK (UniProt P55263) | 0.219 | -0.024 | -0.028 | 0.132 | -0.079 | 0.047 | 0.011 | -0.049 | 0.026 | 0.063 | -0.028 | 0.107 | 0.313 | -0.027 | -0.05 | -0.073 | -0.059 | -0.007 | -0.008 | -0.005
ACSL1 (UniProt P33121) | 0.02 | -0.104 | -0.153 | 0.086 | 0.051 | 0.025 | -0.04 | 0.009 | 0.012 | 0.022 | 0.009 | 0.008 | -0.004 | -0.075 | 0.01 | 0.024 | 0.004 | -0.01 | 0.026 | -0.004
ARMCX5 (UniProt Q6P1M9) | -0.08 | 0.047 | -0.004 | 0.157 | 0.001 | 0.03 | -0.35 (active) | 0.075 | -0.039 | -0.08 | 0.04 | -0.018 | 0.012 | 0.013 | -0.004 | -0.047 | 0.053 |  | -0.049 | -0.093
AK4 (UniProt P27144) | -0.024 | 0.024 | -0.024 | -0.01 | -0.01 | 0.015 | 0.015 | 0.036 | 0.02 | -0.002 | 0.06 | -0.019 | -0.036 | -0.016 | -0.008 | 0.021 | -0.005 | 0.012 | 0.022 | -0.017
ACYP1 (UniProt P07311) | -0.032 | 0.028 | -0.007 | -0.02 | -0.008 | -0.017 | -0.01 | 0.024 | -0.004 | 0.013 | 0.056 | 0.027 | 0 | -0.024 | -0.011 | -0.021 | 0.015 | -0.013 | -0.024 | 0.021
AGPAT1 (UniProt Q99943) | 0.012 | 0.027 | -0.145 | 0.05 | 0.028 | -0.023 | -0.01 | -0.019 | 0.01 | 0.036 | -0.121 | -0.05 | 0.027 | -0.051 | -0.026 | 0.06 | 0.012 | 0.02 | 0.043 | 0.042
ACIN1 (UniProt E7EQT4) | 0.001 | -0.16 | 0 | 0.05 | -0.027 | -0.057 | -0.009 | 0.008 | -0.027 | 0.012 | 0.049 | -0.033 | 0.123 | -0.052 | 0.028 | -0.017 | -0.052 | 0.094 | -0.03 | -0.002
ALDH2 (UniProt P05091) | -0.048 | 0.009 | -0.062 | 0.03 | 0.042 | -0.016 | 0.175 | 0.011 | 0.023 | 0.003 | -0.001 | 0.081 | 0.002 | -0.012 | 0.199 | -0.013 | 0.014 | -0.081 | 0 | 0.01
